In the supplement of paper PMC3334620:
In all, about 33,000 sequences were measured (“E-score (-0.5 to 0.5)”: median about -0.036, highest 2% from about 0.37 on). What follows is part of a selection rich in the highest values, with near analogues and random picks from the rest.

These sequences were tested against T1, Yer064c (UniProt P40041) (assay: PBM E-score (8-mer binding enrichment) (E-score (-0.5 to 0.5)); higher = stronger / more preferred TF binding). Details: protein concentration: 200 nM; construct: GST-full length.
T1 sequence: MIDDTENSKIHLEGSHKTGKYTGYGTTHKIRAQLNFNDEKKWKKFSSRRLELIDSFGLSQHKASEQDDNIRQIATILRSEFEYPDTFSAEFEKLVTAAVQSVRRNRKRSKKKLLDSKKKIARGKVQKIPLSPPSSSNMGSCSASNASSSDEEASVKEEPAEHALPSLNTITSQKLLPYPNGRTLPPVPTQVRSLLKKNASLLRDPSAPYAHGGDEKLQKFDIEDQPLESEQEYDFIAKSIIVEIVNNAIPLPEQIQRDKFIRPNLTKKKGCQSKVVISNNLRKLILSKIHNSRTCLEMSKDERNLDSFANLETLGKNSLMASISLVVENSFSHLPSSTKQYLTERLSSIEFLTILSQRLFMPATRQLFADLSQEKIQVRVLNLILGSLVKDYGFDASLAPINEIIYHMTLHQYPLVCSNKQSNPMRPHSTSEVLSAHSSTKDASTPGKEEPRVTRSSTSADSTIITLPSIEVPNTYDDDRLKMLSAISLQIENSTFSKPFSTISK
Protocol: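 Universal 'all 10-mer' protein binding microarrays (Agilent AMADID 015681) probed with GST-tagged S. cerevisiae TFs (full-length or DBD) made by in vitro transcription/translation (PURExpress), about 100-200 nM. Bound TF was detected with fluorescent anti-GST. Each ungapped 8-mer (which stands for itself and its reverse complement) is scored by the PBM enrichment score (E-score), a modified Wilcoxon-Mann-Whitney statistic from -0.5 to +0.5, computed with the Universal PBM Analysis Suite. Scale: above 0.35 generally sequence-specific binding.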

Sequence	PBM E-score
ATGATTTA	0.415
CTGCACCC	-0.223
ACAATCAA	0.202
CGCGACAA	0.124
TGAGTCAA	0.489
ATCACAGG	0.166
ACTCATAA	0.375
AGAAGACT	0.368
GGGCACCC	-0.269
CAAGCCAG	-0.139
CATCCGAA	0.123
TAGTCAGA	0.457
ATCGAGTA	0.138
GGAAGTCA	0.426
CACGAGTG	-0.125
AGCAAAAC	-0.0941
CGTCGTAG	0.0225
CGCGGACC	-0.262
ACTGACCA	-0.0902
CGAGACTA	0.37
TGAGTACA	0.376
CAGGAGTA	0.0894
GTGTGCGA	0.0296
AGTGACGC	-0.182
TACCTGGA	0.0309
CTCAGATA	0.268

Sequence	PBM E-score
TAGAATCA	0.362
AATCACTA	0.373
CGGCGAGC	-0.108
AGATGGTC	-0.295
ATTCAGTC	0.341
AATATCCG	-0.0742
CGTCTTTC	-0.108
GTTCAGAA	0.00278
AAGTGACG	0.0587
GAAGGATC	-0.0298
CGGGAGTA	-0.0367
CCGCCGCA	-0.299
CGCTCTAG	-0.196
GTCAGTGA	0.31
AGGGGGTC	-0.406
ACACTCGC	0.111
CGTTAGAC	-0.00028
CAAGAGTC	0.434
ATGGCTCG	0.237
AGTCTTAG	0.408
GGGCCCGA	-0.142
CGTGACTA	0.486
CCGGAGTA	0.0206
CGAACTCA	0.225
GCTCTCCA	-0.226
AAATGATC	0.121

Sequence	PBM E-score
AAACCGGC	-0.0714
CGGTTTAG	-0.1
TGACTAAA	0.484
GAAGACGC	-0.193
GAATCAAA	0.268
ATTTTCAG	-0.135
CCTGACGC	-0.133
CGGTGCAG	-0.0907
CCGACTAC	0.325
ATGAGTCG	0.474
AAGTGATC	0.103
ACCTTCGA	0.00431
GTTAGTCA	0.49
ATAGAGTC	0.371
GACTCTCA	0.418
CAGCTTTA	-0.123
AGTCACAC	0.477
AAGGAACG	-0.167
CCTGTGCA	-0.146
CCCGCTGC	-0.00295
AATGATAA	0.0741
AATCAGTC	0.368
TACTTATA	0.116
ACATAGTG	0.0787
CATAATCG	0.109
ACGACTCT	0.404

Sequence	PBM E-score
ACTGTGAC	0.397
GACTATGA	0.435
CACTCTCC	-0.0733
AATGAGCA	-0.0702
ACCACTTG	-0.0296
GCTAATCA	0.372
ATTAGTGA	0.219
TACGACTA	0.415
CGGATTAC	0.0966
GACGACTA	0.415
CCACGTTC	-0.218
CTGGGCTA	-0.161
GTCGTCAC	0.142
AGGTAGTC	0.407
CATAGTGG	-0.088
CGGGCACA	-0.212
CTGTAGAC	0.0599
CGATTCTA	0.0229
ATCCGTTG	-0.037
CGCCCTTC	-0.212
ATCGCAGA	0.0583
GGCAGTAA	0.0188
AGAGTCTA	0.158
GACTCGAA	0.396
AACGAGTT	0.0273
ACTCTCAT	0.112

Sequence	PBM E-score
CTCGAGTC	0.37
GGCACCCC	-0.215
TTTAGAAA	0.0151
AAATCACC	0.328
TCTAATCA	0.386
CCAGCACC	-0.231
TAGTCAAA	0.417
CAAAAGAG	0.0455
CCCTTGAA	-0.0587
ACACATTG	0.0326
CCCCTGCC	-0.204
CAGGGGGC	-0.337
CCACTCTA	0.0684
AATTATGA	0.248
ATTAGTCG	0.41
AGACTCAC	0.457
ACTTGACG	-0.0474
CACTCACA	0.0403
CCGACTCA	0.441
CGTGACGA	0.0595
AAGCTTGG	-0.0782
AACGCACA	-0.185
GTTAGTTA	0.165
CGCGCCCC	-0.271
GATCATAC	-0.0115
GCCTAGGC	-0.179

Sequence	PBM E-score
GTCAATTA	0.123
GACTCGCA	0.414
TGGTAGAA	-0.0551
AGACTCCG	0.367
AGACTCCA	0.323
GTATCATA	0.0771
GAGACTCC	0.367
TGGTCACA	0.103
AGGTAGGC	-0.231
AAATGACC	-0.0187
TACTAATA	-0.1
CTTTAGCA	-0.154
AGTAATCG	0.186
AATAAGAC	0.175
AGGCCTGC	-0.27
ACCAAAAA	0.186
ACTCGAAC	0.136
TGTCCTAA	-0.0793
AGGTCACG	-0.143
ACTACTAA	0.25
ATAGAGTA	0.134
ATGCTAGA	-0.0387
CTTAGGCC	-0.115
CGTCAAGA	-0.229
CAAAGTCG	0.167
CACTACCC	0.00286

Sequence	PBM E-score
CGTGACGC	-0.00579
GCTAATTA	0.0849
CCCATCTA	-0.0727
CATTTGGA	0.0626
GGAGTCGA	0.212
ACTGATTA	0.343
AAGCATGT	-0.0498
CACTCGCC	-0.0244
CCCCTGAC	0.173
CGAATCAG	0.384
AACTCAAC	0.123
GACTCCGA	0.417
CAATGGTC	0.183
CACTTTAC	0.0259
CCGGCATC	-0.251
TGAGCTAA	0.189
CGTGACCC	0.0177
TACTACTA	0.0844
GAGCGTCA	-0.0316
GATGATCA	0.323
ATCATTTA	0.327
